Results published in PubChem BioAssay (NCATS).
Inconclusive results are not listed. A number with no mark means an inactive call. Calls follow the shape of the dose curve; as a rule, active = well fitted inhibition curve with a large enough effect; inconclusive = small, poorly fitted or top-dose-only effect; inactive = flat fitted curve, though single readings scatter.

Biological target: Calcium and integrin-binding protein 1 (Homo sapiens) (UniProt Q99828)
Experiment: Primary qHTS for Identification of Calcium Integrin Binding Protein 1 (CIB1) Competitor (AID 1508620);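 also: GST tagged CIB1 binding a fluorescein labelled alphaIIb integrin peptide tracer; top concentration of the series differs between compounds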
Conditions: CIB1-GST / FITC-alphaIIb peptide fluorescence polarization; series mostly up to 114 µM; activity change, negative = inhibition: at the top concentration
Summary of the method: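 CIB1-GST (1 uM final) and compound incubated 15 min at room temperature before adding FITC-alphaIIb peptide tracer (100 nM final). Competition for binding read by fluorescence polarization (ex 480, em 540) after another 15 min at room temperature.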
% is scaled to controls: 0 for no effect and ±100 for the full control effect.

Chain of Calcium and integrin-binding protein 1 (Homo sapiens) (Q99828 whole entry, looked up): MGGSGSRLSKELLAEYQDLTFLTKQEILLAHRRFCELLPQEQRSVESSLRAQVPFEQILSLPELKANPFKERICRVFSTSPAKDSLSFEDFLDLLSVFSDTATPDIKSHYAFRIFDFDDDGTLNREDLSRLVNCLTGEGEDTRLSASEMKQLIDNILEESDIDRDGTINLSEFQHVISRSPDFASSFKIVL

Compound	activity change, negative = inhibition [%]
CCc1ccc(NC(=O)C(=O)NNC(=O)Cc2ccc(Cl)c(Cl)c2)cc1	-5.49
O=C1CCCC2=C1C(c1ccccc1C(F)(F)F)N=C(Nc1nc3ccccc3o1)N2 (stereo not drawn)	0.358
O=C(O)c1ccc2c(c1)C(=O)N([C@H](Cc1ccc(-c3ccccc3)cc1)C(=O)O)C2=O	-10.2
FC(F)(F)c1ccc(-c2ccc(CNc3nc(-c4ccccc4C(F)(F)F)nc4ccccc34)cc2)cn1	3.69
Cc1cc(C)nc(NC(=S)N2CCN(c3cccc([N+](=O)[O-])c3)CC2)c1	-21.9
CCCCNC(=O)c1ccc2c(c1)ncn2-c1cccc(C)c1	2.37
COc1cccc(C2=Nn3c(nnc3-c3ccc(OC)c(OC)c3)SC2)c1	-2.16
Cc1ccc(C[C@@H](NS(=O)(=O)c2ccc(C(=O)O)cc2)C(=O)O)cc1	1.18
O=C(Nc1ncc(Cc2ccc(C(F)(F)F)cc2)s1)c1ncc(-c2ccccc2)[nH]1	3.58
Cc1ccc(NS(=O)(=O)c2cc3c(cc2C)OCC(=O)N3)cc1C	3.46
CS(=O)(=O)c1ccc(-c2csc(N3CCC(C(N)=O)CC3)n2)cc1	6.89
Cn1ccc2cc(-c3ccc4ncnc(NCc5cccnc5)c4c3)ccc21	-3.03
COc1cc(OC)cc(-c2nnc3n2N=C(c2ccc(OC)cc2OC)CS3)c1	11.3
N#Cc1ccc(C[C@@H](NS(=O)(=O)c2ccc(C(=O)O)cc2)C(=O)O)cc1	0.436
NC(=O)C1CCN(c2nc(-c3ccc(OCc4ccccc4)cc3)cs2)CC1	-4.3
O=C(Nc1ccc(Cl)c(Cl)c1)Nc1nnc(-c2cccnc2)s1	2.97
Cn1nnnc1Sc1ncnc2scc(-c3cccc(Br)c3)c12	2.72
CC(=O)N1CCN(C(=S)Nc2cc(C)ccn2)CC1	-6.92
Cc1ccc(OCCn2c(CCNC(=O)c3cccc4[nH]ccc34)nc3ccccc32)cc1	7.24
COc1cc(OC)cc(-c2nnc3n2N=C(c2ccc(OC)c(OC)c2)CS3)c1	-6.1
Cc1ccc(OCCn2c(CCNC(=O)Cc3cccc(F)c3)nc3ccccc32)cc1	6.44
CC(=O)Nc1sc2c(c1C(=O)c1ccccc1)CCN(C(C)C)C2	-13.9
Cc1ccc(-c2ccc(=O)n(CC(=O)N(C)C3CCCCCC3)n2)cc1	-0.875
